Records with an inconclusive call do not appear. More than one record can exist for a structure, and the calls need not agree. Activity calls are given as the source filed them. The calls were made as follows, unless noted: active = hit-call score of the fitted dose curve at least 0.9, where 1 is the maximum; inactive = score below 0.9.
Key:
[1] = target: Myc proto-oncogene protein (Homo sapiens) (UniProt P01106); assay: ATG_Myc_CIS: Attagene CIS-FACTORIAL HepG2 Assay for human Myelocytomatosis (Myc) Proto-Oncogene Transcription Factor (AID 2282990); conditions: HepG2, Attagene cis-reporter transcription factor activity; actives raise or lower the signal
Myc proto-oncogene protein (Homo sapiens), sequence (P01106 whole entry, looked up, the tested form may be a part): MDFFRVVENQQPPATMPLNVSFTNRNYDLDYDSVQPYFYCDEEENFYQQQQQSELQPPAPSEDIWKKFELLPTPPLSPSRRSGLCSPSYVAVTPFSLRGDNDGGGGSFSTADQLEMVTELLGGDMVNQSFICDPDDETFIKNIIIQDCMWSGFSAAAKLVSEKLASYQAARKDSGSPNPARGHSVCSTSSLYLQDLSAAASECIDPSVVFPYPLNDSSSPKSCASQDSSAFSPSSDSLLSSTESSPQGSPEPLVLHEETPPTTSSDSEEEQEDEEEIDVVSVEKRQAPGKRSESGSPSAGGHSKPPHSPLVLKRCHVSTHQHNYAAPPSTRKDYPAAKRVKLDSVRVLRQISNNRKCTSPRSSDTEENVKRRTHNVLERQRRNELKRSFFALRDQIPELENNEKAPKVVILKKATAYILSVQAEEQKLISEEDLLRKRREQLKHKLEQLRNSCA
Method in brief: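 After 24 h chemical treatment of HepG2 cells carrying multiplexed cis-regulated reporter constructs, reporter transcripts quantified by RT-PCR and capillary electrophoresis of fluorescent fragments. Gain or loss fitted against DMSO baseline.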

[2] = ATG_NF_kB_CIS: Attagene CIS-FACTORIAL HepG2 Assay for human Nuclear Factor Kappa B (NF-kB) (AID 2282991); conditions: HepG2 Attagene cis-factorial NF-kB reporter mRNA; actives raise or lower the signal
Method in brief: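 Transient MRTU transfection of human HepG2 liver cells → 24 h chemical exposure → total RNA, oligo(dT) RT → PCR, 6-FAM primer extension, HpaI digest 2 h 37 C → CE fragment analysis. Bidirectional fitting, DMSO negative control.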

[3] = ATG_NRF2_ARE_CIS: Attagene CIS-FACTORIAL HepG2 Assay for human Nuclear Factor Erythroid 2 Related Factor 2 (NFR2) response to Antioxidant Response Elements (ARE) (AID 2282992); conditions: HepG2 Attagene ARE/NRF2 reporter, transcription factor activity; actives raise or lower the signal;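 as to AC50: reporter mRNA level measured by RT-PCR and capillary electrophoresis fluorescence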
Method in brief: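 HepG2 cells transiently transfected with multiplexed cis-element reporter constructs, 24 h after chemical dosing; reporter mRNA quantified by RT-PCR, fluorescent primer extension, HpaI digestion and capillary electrophoresis. Bidirectional fit relative to DMSO.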

[4] = ATG_Oct_MLP_CIS: Attagene CIS-FACTORIAL HepG2 Assay for human Octamer-Binding Transcription Factor (Oct) (AID 2282993); conditions: HepG2 Attagene cis-factorial Oct reporter, mRNA; actives raise or lower the signal
Method in brief: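 Transient MRTU transfection of HepG2 → 24 h compound treatment → RNA isolation, reverse transcription, PCR → 6-FAM primer extension, HpaI digest → capillary electrophoresis. Activity fitted both directions against DMSO.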

[5] = target: Cellular tumor antigen p53 (Homo sapiens) (UniProt P04637); assay: ATG_p53_CIS: Attagene CIS-FACTORIAL HepG2 Assay for human p53 Transcription Factor (AID 2282994); conditions: HepG2 p53 cis-element reporter, Attagene mRNA; actives raise or lower the signal
Cellular tumor antigen p53 (Homo sapiens), sequence (P04637 whole entry, looked up): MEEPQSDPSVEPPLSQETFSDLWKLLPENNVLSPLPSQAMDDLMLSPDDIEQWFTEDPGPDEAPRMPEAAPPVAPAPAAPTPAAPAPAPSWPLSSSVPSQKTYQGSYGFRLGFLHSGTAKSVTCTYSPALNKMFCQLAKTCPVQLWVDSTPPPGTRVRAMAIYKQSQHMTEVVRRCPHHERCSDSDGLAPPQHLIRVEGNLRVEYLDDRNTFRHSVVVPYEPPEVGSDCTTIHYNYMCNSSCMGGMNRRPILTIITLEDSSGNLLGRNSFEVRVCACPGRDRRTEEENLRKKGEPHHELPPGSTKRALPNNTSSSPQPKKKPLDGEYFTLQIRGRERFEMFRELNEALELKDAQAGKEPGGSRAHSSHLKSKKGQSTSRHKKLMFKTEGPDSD
Method in brief: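 HepG2 cells transiently transfected with cis-regulated multiple reporter transcription units, dosed 24 h. Reporter mRNA measured by RT-PCR, 6-FAM primer extension, HpaI digestion and capillary electrophoresis; bidirectional fit relative to DMSO.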

[6] = target: human Peroxisome Proliferator-activated Receptor alpha (PPARa), PPARA (gene 5465) (UniProt Q07869); assay: ATG_PPARa_TRANS: Attagene TRANS-FACTORIAL HepG2 Assay for human Peroxisome Proliferator-activated Receptor alpha (PPARa) (AID 2283001; active = hit-call score of the fitted dose curve at least 0.9, where 1 is the maximum)
human Peroxisome Proliferator-activated Receptor alpha (PPARa), PPARA (gene 5465), sequence (Q07869 whole entry, looked up, the tested form may be a part): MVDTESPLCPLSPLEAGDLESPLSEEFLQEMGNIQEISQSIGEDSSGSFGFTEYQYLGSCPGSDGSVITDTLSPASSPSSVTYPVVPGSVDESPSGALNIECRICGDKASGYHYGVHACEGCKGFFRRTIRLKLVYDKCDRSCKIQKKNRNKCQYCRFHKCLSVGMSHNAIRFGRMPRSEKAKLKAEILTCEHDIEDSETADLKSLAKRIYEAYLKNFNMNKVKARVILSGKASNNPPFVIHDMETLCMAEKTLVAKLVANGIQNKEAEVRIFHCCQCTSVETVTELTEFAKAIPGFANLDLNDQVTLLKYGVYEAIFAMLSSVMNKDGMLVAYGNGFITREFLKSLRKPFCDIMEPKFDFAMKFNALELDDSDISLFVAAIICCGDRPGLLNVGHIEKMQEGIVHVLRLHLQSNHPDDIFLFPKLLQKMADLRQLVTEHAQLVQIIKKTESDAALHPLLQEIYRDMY
Method in brief: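 Read-out is fluorescence of reporter cDNA fragments resolved by capillary electrophoresis after RT-PCR. Human HepG2 liver cells carried transfected PPARa-Gal4 chimera and GAL4-UAS reporter units, treated 24 h; activity scored as increase over DMSO.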

[7] = target: Nuclear receptor subfamily 1 group I member 2 (Homo sapiens) (UniProt O75469); assay: ATG_PXR_TRANS: Attagene TRANS-FACTORIAL HepG2 Assay for human Pregnane X Receptor (PXR) (AID 2283008; active = hit-call score of the fitted dose curve at least 0.9, where 1 is the maximum)
Nuclear receptor subfamily 1 group I member 2 (Homo sapiens), sequence (O75469 whole entry, looked up, the tested form may be a part): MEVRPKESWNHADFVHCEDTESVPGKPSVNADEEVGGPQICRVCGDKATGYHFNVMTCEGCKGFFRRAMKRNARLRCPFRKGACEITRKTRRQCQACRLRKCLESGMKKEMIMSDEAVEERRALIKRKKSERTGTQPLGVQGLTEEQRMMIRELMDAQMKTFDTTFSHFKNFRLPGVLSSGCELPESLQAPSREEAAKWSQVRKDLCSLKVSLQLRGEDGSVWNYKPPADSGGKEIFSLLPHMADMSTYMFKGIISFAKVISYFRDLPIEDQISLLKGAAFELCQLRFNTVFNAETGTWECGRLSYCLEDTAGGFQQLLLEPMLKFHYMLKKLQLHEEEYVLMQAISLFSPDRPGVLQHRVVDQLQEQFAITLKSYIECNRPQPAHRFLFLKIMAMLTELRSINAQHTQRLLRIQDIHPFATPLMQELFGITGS
Method in brief: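 HepG2 cells transiently transfected with GAL4-UAS reporter units and PXR-Gal4 chimera, exposed 24 h. Reporter mRNA quantified by RT-PCR, fluorescent labelling, HpaI digestion and capillary electrophoresis; gain of signal vs DMSO.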

[8] = target: human RAR-related Orphan Receptor gamma (RORg), RORC (gene 6097) (UniProt P51449); assay: ATG_RORg_TRANS: Attagene TRANS-FACTORIAL HepG2 Assay for human RAR-related Orphan Receptor gamma (RORg) (AID 2283011; active = hit-call score of the fitted dose curve at least 0.9, where 1 is the maximum)
human RAR-related Orphan Receptor gamma (RORg), RORC (gene 6097), sequence (P51449 whole entry, looked up, the tested form may be a part): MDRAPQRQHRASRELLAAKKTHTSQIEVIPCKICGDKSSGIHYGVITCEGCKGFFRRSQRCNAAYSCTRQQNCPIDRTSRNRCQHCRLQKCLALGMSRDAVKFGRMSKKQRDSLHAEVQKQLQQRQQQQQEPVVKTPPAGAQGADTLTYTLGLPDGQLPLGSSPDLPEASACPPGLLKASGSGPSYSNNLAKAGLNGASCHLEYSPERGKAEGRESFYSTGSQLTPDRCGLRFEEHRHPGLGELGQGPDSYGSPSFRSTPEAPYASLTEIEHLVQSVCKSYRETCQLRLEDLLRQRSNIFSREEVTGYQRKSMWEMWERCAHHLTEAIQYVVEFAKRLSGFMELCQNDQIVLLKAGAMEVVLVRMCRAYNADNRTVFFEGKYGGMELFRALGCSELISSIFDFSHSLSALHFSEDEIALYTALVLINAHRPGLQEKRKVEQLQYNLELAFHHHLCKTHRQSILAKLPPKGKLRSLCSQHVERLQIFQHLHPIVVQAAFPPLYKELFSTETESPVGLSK
Method in brief: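 HepG2 cells transiently transfected with GAL4-UAS reporter units and chimeric RORg-Gal4 construct; after 24 h chemical exposure, reporter mRNA measured by RT-PCR with fluorescent capillary electrophoresis, gain of signal fitted against DMSO.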

[9] = BSK_3C_uPAR: BioMAP Diversity Plus: 3C Assay for Urokinase-type plasminogen activator receptor (uPAR) Biomarker Activity (AID 2282998); conditions: BioMAP 3C HUVEC, uPAR biomarker ELISA; actives raise or lower the signal
Method in brief: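 ELISA readout of uPAR on human vascular endothelium (umbilical vein primary cells), taken 24 h after chemical dosing. Increases and decreases are both fitted relative to DMSO vehicle.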

[10] = BSK_3C_VCAM1: BioMAP Diversity Plus: 3C Assay for Vascular cell adhesion molecule 1 (VCAM1) Biomarker Activity (AID 2282999); conditions: BioMAP 3C HUVEC, VCAM1 ELISA, cytokine-stimulated; actives raise or lower the signal
Method in brief: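 Endothelial cells from human umbilical vein are treated with test chemical. At 24 h, VCAM-1 is measured by ELISA, and responses in either direction are fitted relative to DMSO.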

[11] = BSK_4H_Eotaxin3: BioMAP Diversity Plus: 4H Assay for Eotaxin 3 Biomarker Activity (AID 2283000); conditions: primary human endothelial cells (HUVEC); actives raise or lower the signal
Method in brief: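 Eotaxin-3 (CCL26) levels were measured by ELISA in HUVEC primary cultures 24 h post-dosing. Gain or loss of signal was fitted in both directions, with DMSO serving as baseline and negative control.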

[12] = read-out: Intercellular Adhesion Molecule 1 (ICAM1), ICAM1 (gene 3383); assay: BSK_3C_ICAM1: BioMAP Diversity Plus: 3C Assay for Intercellular Adhesion Molecule 1 (ICAM1) Biomarker Activity (AID 2283003); conditions: primary human endothelial cells (HUVEC); actives raise or lower the signal
Method in brief: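 HUVEC primary cells stimulated under 3C conditions; ICAM1 measured by ELISA 24 h after compound dosing. Curves fitted bidirectionally against the DMSO baseline. Overt cytotoxicity checked by SRB staining of parallel cultures.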

[13] = BSK_3C_Proliferation: Cell Proliferation Assessment in the BioMAP Diversity Plus: 3C Assay (AID 2283006); conditions: primary human endothelial cells (HUVEC);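 as to AC50: potency may reflect either rise or fall in cell number versus DMSO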
Method in brief: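 Subconfluent HUVEC (3C system) cultured with chemical; relative cell number read at 48 h by sulforhodamine B total-protein staining (0.1% SRB after 10% TCA fixation, 560 nm). Bidirectional fit relative to DMSO.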

[14] = target: human RAR-related Orphan Receptor beta (RORb), RORB (gene 6096) (UniProt Q92753); assay: ATG_RORb_TRANS: Attagene TRANS-FACTORIAL HepG2 Assay for human RAR-related Orphan Receptor beta (RORb) (AID 2283010; active = hit-call score of the fitted dose curve at least 0.9, where 1 is the maximum)
human RAR-related Orphan Receptor beta (RORb), RORB (gene 6096), sequence (Q92753 whole entry, looked up, the tested form may be a part): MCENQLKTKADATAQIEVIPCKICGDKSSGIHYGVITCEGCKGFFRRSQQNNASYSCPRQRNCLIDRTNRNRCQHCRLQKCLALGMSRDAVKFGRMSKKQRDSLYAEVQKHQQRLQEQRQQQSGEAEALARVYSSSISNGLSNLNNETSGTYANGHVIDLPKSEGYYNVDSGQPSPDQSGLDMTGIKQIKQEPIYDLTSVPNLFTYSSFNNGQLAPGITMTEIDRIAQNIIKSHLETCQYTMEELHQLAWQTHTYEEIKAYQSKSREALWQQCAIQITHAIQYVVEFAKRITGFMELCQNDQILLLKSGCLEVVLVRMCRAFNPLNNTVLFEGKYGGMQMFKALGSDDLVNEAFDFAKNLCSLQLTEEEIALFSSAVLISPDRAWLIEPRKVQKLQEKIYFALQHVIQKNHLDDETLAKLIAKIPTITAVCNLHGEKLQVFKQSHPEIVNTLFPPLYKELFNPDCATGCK
Method in brief: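 HepG2 cells transiently transfected with GAL4-UAS reporter units expressing chimeric NR-Gal4 protein; reporter mRNA measured 24 h after dosing by RT-PCR, 6-FAM labelling and capillary electrophoresis. Gain-of-signal fitted relative to DMSO baseline.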

[15] = target: human Peroxisome Proliferator-activated Receptor delta (PPARd), PPARD (gene 5467) (UniProt Q03181); assay: ATG_PPARd_TRANS: Attagene TRANS-FACTORIAL HepG2 Assay for human Peroxisome Proliferator-activated Receptor delta (PPARd) (AID 2283002; active = hit-call score of the fitted dose curve at least 0.9, where 1 is the maximum)
human Peroxisome Proliferator-activated Receptor delta (PPARd), PPARD (gene 5467), sequence (Q03181 whole entry, looked up, the tested form may be a part): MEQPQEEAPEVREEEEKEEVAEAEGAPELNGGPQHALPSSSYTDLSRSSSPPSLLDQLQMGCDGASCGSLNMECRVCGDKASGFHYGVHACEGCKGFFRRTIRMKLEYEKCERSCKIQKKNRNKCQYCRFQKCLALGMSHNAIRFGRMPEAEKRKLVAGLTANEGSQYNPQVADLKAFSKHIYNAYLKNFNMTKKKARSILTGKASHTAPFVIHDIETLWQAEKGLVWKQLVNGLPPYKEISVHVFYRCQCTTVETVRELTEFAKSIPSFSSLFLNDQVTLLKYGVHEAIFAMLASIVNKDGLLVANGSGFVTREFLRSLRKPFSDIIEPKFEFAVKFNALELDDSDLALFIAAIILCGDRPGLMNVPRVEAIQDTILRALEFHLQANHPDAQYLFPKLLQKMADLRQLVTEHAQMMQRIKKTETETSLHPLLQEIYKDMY
Method in brief: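 Read-out is induced reporter mRNA, quantified by RT-PCR with fluorescent labelling and capillary electrophoresis after 24 h dosing. Cells are HepG2 transiently carrying multiple GAL4-UAS reporter units driven by exogenous NR-GAL4 chimeras; DMSO serves as baseline.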

[16] = target: human Retinoic Acid Receptor beta (RARb), RARB (gene 5915) (UniProt P10826); assay: ATG_RARb_TRANS: Attagene TRANS-FACTORIAL HepG2 Assay for human Retinoic Acid Receptor beta (AID 2283004; active = hit-call score of the fitted dose curve at least 0.9, where 1 is the maximum)
human Retinoic Acid Receptor beta (RARb), RARB (gene 5915), sequence (P10826 whole entry, looked up, the tested form may be a part): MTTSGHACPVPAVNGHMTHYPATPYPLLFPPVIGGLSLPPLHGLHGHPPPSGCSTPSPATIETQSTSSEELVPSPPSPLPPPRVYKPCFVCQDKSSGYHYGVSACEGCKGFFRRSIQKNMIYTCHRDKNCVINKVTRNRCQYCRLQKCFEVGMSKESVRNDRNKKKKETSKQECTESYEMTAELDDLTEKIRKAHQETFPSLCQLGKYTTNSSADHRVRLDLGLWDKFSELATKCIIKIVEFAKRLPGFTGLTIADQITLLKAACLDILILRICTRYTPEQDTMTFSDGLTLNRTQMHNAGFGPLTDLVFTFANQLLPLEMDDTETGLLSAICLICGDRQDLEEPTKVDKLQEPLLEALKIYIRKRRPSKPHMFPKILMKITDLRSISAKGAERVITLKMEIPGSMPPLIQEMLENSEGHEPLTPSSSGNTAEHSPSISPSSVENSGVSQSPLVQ
Method in brief: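 HepG2 cells were transiently transfected with GAL4-UAS reporter units that report activity of exogenous chimeric NR-Gal4 proteins, then exposed to compound for 24 h. Reporter mRNA was quantified by RT-PCR with capillary electrophoresis fluorescence, as gain of signal over DMSO.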

[17] = target: Peroxisome proliferator-activated receptor gamma (Homo sapiens) (UniProt P37231); assay: ATG_PPARg_TRANS: Attagene TRANS-FACTORIAL HepG2 Assay for human Peroxisome Proliferator-activated Receptor-gamma (PPARg) (AID 2283007; active = hit-call score of the fitted dose curve at least 0.9, where 1 is the maximum)
Peroxisome proliferator-activated receptor gamma (Homo sapiens), sequence (P37231 whole entry, looked up, the tested form may be a part): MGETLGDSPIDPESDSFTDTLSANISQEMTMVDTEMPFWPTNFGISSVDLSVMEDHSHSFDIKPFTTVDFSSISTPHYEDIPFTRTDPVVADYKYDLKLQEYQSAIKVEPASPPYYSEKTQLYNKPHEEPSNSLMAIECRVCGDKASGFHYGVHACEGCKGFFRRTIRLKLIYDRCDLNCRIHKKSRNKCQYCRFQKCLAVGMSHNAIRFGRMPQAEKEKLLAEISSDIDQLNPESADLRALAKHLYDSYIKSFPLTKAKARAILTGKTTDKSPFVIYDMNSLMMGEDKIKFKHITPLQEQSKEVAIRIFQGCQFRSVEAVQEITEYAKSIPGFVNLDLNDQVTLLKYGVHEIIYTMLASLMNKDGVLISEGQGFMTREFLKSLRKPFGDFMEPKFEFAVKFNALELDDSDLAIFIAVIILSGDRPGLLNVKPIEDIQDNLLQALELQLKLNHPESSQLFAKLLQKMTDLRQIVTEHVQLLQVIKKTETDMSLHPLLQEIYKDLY
Method in brief: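 Transient transfection of HepG2 with GAL4-UAS-driven reporter units; chemical dosing 24 h; total RNA → oligo(dT) RT → PCR with reporter primers → 6-FAM primer extension → HpaI digest 2 h 37 C → capillary electrophoresis. Positive direction vs DMSO.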

[18] = target: human Retinoic Acid Receptor gamma (RARg), RARG (gene 5916) (UniProt P13631); assay: ATG_RARg_TRANS: Attagene TRANS-FACTORIAL HepG2 Assay for human Retinoic Acid Receptor gamma (RARg) (AID 2283009; active = hit-call score of the fitted dose curve at least 0.9, where 1 is the maximum;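 as to AC50: AC50 is for reporter induction above DMSO meaning RARg activation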)
human Retinoic Acid Receptor gamma (RARg), RARG (gene 5916), sequence (P13631 whole entry, looked up, the tested form may be a part): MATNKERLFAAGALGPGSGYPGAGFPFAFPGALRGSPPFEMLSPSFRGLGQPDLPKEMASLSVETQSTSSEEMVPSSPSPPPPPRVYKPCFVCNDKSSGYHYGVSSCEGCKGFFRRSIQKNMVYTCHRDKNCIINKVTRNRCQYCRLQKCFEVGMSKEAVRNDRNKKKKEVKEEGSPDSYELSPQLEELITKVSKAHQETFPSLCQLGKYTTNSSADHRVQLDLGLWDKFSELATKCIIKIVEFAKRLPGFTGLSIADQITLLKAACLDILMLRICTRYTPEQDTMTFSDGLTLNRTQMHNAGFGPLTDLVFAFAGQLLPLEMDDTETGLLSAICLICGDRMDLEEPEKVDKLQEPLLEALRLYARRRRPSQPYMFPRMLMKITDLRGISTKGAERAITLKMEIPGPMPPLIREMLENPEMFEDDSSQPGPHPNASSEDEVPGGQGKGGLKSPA
Method in brief: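 HepG2 transiently transfected with GAL4-UAS reporter units and chimeric NR-Gal4 constructs; 24 h compound exposure. Reporter mRNA quantified by RT-PCR, FAM labeling, HpaI digestion and capillary electrophoresis; gain-of-signal versus DMSO.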

[19] = target: Retinoic acid receptor alpha (Homo sapiens) (UniProt P10276); assay: ATG_RARa_TRANS: Attagene TRANS-FACTORIAL HepG2 Assay for human Retinoic Acid Receptor alpha (RARa) (AID 2283005; active = hit-call score of the fitted dose curve at least 0.9, where 1 is the maximum)
Method in brief: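 Reporter transcripts, measured by RT-PCR with fluorescent labeling and capillary electrophoresis after 24 h dosing, reflect activity of an exogenous human RARa–GAL4 fusion in transiently transfected HepG2. Fitted for increase relative to DMSO.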

[20] = BSK_3C_TissueFactor: BioMAP Diversity Plus: 3C Assay for Tissue Factor Biomarker Activity (AID 2282997); conditions: BioMAP 3C HUVEC, tissue factor biomarker readout; actives raise or lower the signal
Method in brief: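 HUVEC were treated 24 h, then surface tissue factor measured by ELISA and fitted bidirectionally against DMSO. Parallel SRB total-protein staining assessed overt cytotoxicity at the same time point.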

Measured: AC50

C=CC(=O)OCC(CO)(COCC(COC(=O)C=C)(COC(=O)C=C)COC(=O)C=C)COC(=O)C=C
active: [2] 0.817 µM | [4] 2.89 µM | [5] 2.86 µM
inactive: [1] | [3] | [6] | [7] | [8]

CC(=O)CC(C)C
inactive: [1] | [2] | [3] | [4] | [5] | [6] | [7] | [8]

CCCCC=O
not listed: [5] | [15] | [16] | [17] | [18] | [19] | [20]
inactive: all other assays above

COC(=O)CC(C(C)=O)C(=O)OC (centres undefined)
inactive: [1] | [2] | [3] | [4] | [5] | [6] | [15] | [7] | [8]

O=P(O)(O)CCC(F)(F)C(F)(F)C(F)(F)C(F)(F)C(F)(F)C(F)(F)F
active: [11] 0.447 µM
inactive: [1] | [2] | [4] | [5] | [9] | [10] | [11] | [6] | [15] | [12] | [16] | [13] | [17] | [18] | [14] | [8]

C=Cc1ccc(O)c(OC)c1
active: [17] 8.33 µM | [7] 70.3 µM
inactive: [1] | [2] | [4] | [5] | [15] | [16] | [19] | [18] | [8]

Cc1ccc(C(=O)c2ccccc2)cc1
active: [3] 28 µM | [20] 11.3 µM | [10] 26.3 µM | [11] 28.4 µM | [13] 32.1 µM | [17] 100 µM | [7] 19.9 µM
inactive: [1] | [2] | [5] | [9] | [12] | [14]

O=C1c2ccc(O)c(O)c2C(=O)c2c(O)ccc(O)c21
active: [2] 31.1 µM | [3] 6.19 µM | [9] 8.14 µM | [18] 50 µM
not listed: [4] | [8] | [19] | [20]
inactive: all other assays above

CCN(CCC#N)c1ccccc1
active: [7] 38.1 µM
inactive: [1] | [2] | [3] | [16] | [19] | [17] | [18] | [14]

From PubChem BioAssay (EPA / NIEHS)
